Reference: ChEMBL document CHEMBL3988442, “University of Dundee, Small-Polar-MMV Screening Library” (2021)
Among all 48,000 compounds or so, about 13,000 (27%) showed an effect of 50% or more. The list shows a part of the results.

system: Wolbachia pipientis; assay: Anti-Wolbachia Cell-Based Screen; assay type: functional; design: scale not given: in the data most compounds retested in dose-response had high values; conditions: 5 µM

In order of falling “Percent Effect” value:
1. COCCN(C)C[C@@H]1CN(C(=O)c2cccc(Cl)c2)C[C@@H]1CO  153.3%
2. CN1CCCC1c1ccnc(-c2ccccc2)n1 (stereo not given)  129.7%
3. COc1ccc(-c2nccc(C3CCCN3C)n2)cc1 (stereo not given)  122.9%
4. CC(=O)N1CC=C(n2c(=O)[nH]c3ccccc32)CC1  120.7%
5. COCCN1CCCC1c1ccnc(-c2ccccc2)n1 (stereo not given)  120.2%
6. COCCNC(=O)C[C@@H]1COC[C@H]2CN(C(=O)C3CCOCC3)C[C@@H]12  115.8%
7. CN1CCCC1c1ccnc(-c2ccccn2)n1 (stereo not given)  114%
8. O=C(CCc1ccccc1)N1CCCC(c2n[nH]c3nccnc23)C1 (stereo not given)  111%
9. Cc1noc(C)c1CC(=O)Nc1ccn(CC(N)=O)n1  108.2%
10. CCOCC1c2c(ncn2C)CCN1C(=O)c1cnc(C)cn1.O=C(O)C(F)(F)F (stereo not given)  107%
11. O=C(CC1CCCC1)N1C[C@H](Oc2cccnc2)[C@H]2OCCC[C@H]21.O=C(O)C(F)(F)F  105.6%
12. COCCN(C)C[C@@H]1CN(C(=O)c2cccc(C#N)c2)C[C@@H]1CO  104.9%
13. Cc1noc(C)c1CCC(=O)Nc1ccn(C)n1  102.9%
14. Cc1ccc(CC(=O)N2CCCC(c3n[nH]c4nccnc34)C2)cc1 (stereo not given)  102%
15. COc1cccc(-c2nccc(C3CCCN3C)n2)c1 (stereo not given)  102%
16. O=C(c1cscn1)N1C[C@@H](Oc2cccnc2)[C@H]2OCCC[C@H]21  101.6%
17. COCCNC(=O)C[C@@H]1COC[C@H]2CN(C(=O)COC)C[C@@H]12  99.69%
18. CCOCC1c2c(ncn2C)CCN1C(=O)c1cscn1 (stereo not given)  99.42%
19. CN(CCO)C[C@@H]1CN(C(=O)c2cccc(OC(F)F)c2)C[C@@H]1CO  95.7%
20. COCCNC(=O)C[C@@H]1COC[C@H]2CN(CC3CCOCC3)C[C@@H]12.O=C(O)C(F)(F)F  95.67%
21. CCn1ccc(NC(=O)CCc2c(C)noc2C)n1  94.65%
22. O=C(Cc1ccccn1)N1C[C@@H](Oc2cccnc2)[C@H]2OCCC[C@H]21  93.72%
23. O=C(Cc1ccc(F)cc1)N1CCCC(c2n[nH]c3nccnc23)C1 (stereo not given)  91.78%
24. CCn1ccc(NC(=O)CCc2c(C)nn(C)c2C)n1  89.06%
25. CCOCC1c2c(ncn2C)CCN1C(=O)c1ccoc1 (stereo not given)  86.79%
26. Cc1noc(C)c1CC(=O)NCCc1cccs1  21.95%
27. CN(C)S(=O)(=O)N1C[C@H](Oc2cccnc2)[C@H]2OCCC[C@H]21.O=C(O)C(F)(F)F  21.05%
28. COCCOc1ccnc(-c2noc([C@@H]3CCCN3CC(C)(C)C)n2)c1  20.74%
29. Cc1noc(C)c1CCC(=O)NCCc1cccs1  18.14%
30. CN(Cc1cc(F)ccc1F)CC(C)(CO)CO  17.08%
31. Clc1cc(Cl)cc(CN2CCC(NCc3cc[nH]n3)CC2)c1  16.8%
32. Cc1cccc(C(C)(C)NC(=O)CS(=O)(=O)CC(C)C)c1  15.34%
33. Cc1ccc(N2CC[C@@H](NC(=O)c3cnccn3)[C@H](O)C2)nn1  13.4%
34. O=C(N1CCOCC1)N1CCCC1c1nc(-c2ccccn2)no1 (stereo not given)  12.43%
35. CC(NC(=O)c1ccoc1)C(=O)N(C)Cc1cccc(C(F)(F)F)c1 (stereo not given)  12.38%
36. CNC(=O)c1cccc(NCCOc2ccc(CC#N)cc2)c1C  12.16%
37. O=C(C1=CCCC1)N1C[C@H](Oc2cccnc2)[C@H]2OCCC[C@H]21  9.91%
38. CN1CCN(C2CCN(c3ccnc(-c4ccccc4)n3)CC2)C1=O  9.74%
39. CC(C)CN1C(=O)CO[C@@H]2CN(C(=O)N(C)C)C[C@H]21  9.504%
40. CCOCC1c2c(ncn2C(C)C)CCN1C(=O)C1CC1 (stereo not given)  9.389%
41. CC(=O)N1CCN(C(=O)c2c(Cl)c3ccccc3n2C)CC1  8.743%
42. COc1ccc(C2CCCN2c2cnccn2)c(OC)c1 (stereo not given)  8.264%
43. CC(=O)N1CCC2(CC1)CN(C(=O)c1cccc3[nH]ccc13)C2  7.707%
44. Cn1cnc2c1C(COCc1ccccc1)N(Cc1cccnc1)CC2.O=C(O)C(F)(F)F.O=C(O)C(F)(F)F.O=C(O)C(F)(F)F (stereo not given)  3.52%
45. CCc1nc(CCNC(=O)NC2CC2)sc1C  2.732%
46. Cc1ccc(NC(=O)CNc2ccn(CC(N)=O)n2)c(Cl)c1  2.31%
47. CN(C)C(C(=O)N1CCCC1)c1ccccc1F (stereo not given)  1.504%
48. C/C=C(\C)CN1C[C@H](c2cccc(OC)c2)[C@@H](N)C1  1.044%
49. CCOCC1c2c(ncn2C(C)C)CCN1C(C)C.O=C(O)C(F)(F)F.O=C(O)C(F)(F)F (stereo not given)  0.9894%
50. CC[C@H]1CN(S(C)(=O)=O)CC[C@H]1CC(=O)NCCOC  0.9239%
51. CC[C@H]1CN(C(=O)C2CC2)CC[C@H]1CC(=O)NCCN1CCOCC1  0.8633%
52. Cc1nn(C)c(C)c1CCC(=O)Nc1cccn(C)c1=O  0.3485%
53. Cc1cccc(C(C)(C)CNC(=O)CCSc2nnnn2C)c1  -0.1425%
54. O=C(NCCn1ccnc1-c1cc2n(n1)CCCNC2)c1ccncc1  -0.5813%
55. CN1CCCC1CCn1ccnc1-c1nc(-c2ccccc2)no1 (stereo not given)  -1.363%
56. CC(=O)N[C@H](C)c1c(-c2ccc(Cl)cc2)noc1C(=O)O  -1.378%
57. CCS(=O)(=O)CCn1ccc(NC(=O)CCc2cccc(C)c2)n1  -1.723%
58. CCOC(C(=O)N1CCn2c(C)nnc2C1)c1ccccc1 (stereo not given)  -1.753%
59. Cc1cc(C2CCCN(C(=O)COc3ccc(F)cc3F)C2)n[nH]1 (stereo not given)  -1.844%
60. COc1cccc(-c2noc3c2CN(c2ncnc4c2CCC4)CC3)c1  -1.898%
61. O=C(c1ccnnc1)N1C[C@@H](OCC2CCCC2)[C@H]2OCCC[C@H]21  -2.599%
62. CCN(C)CC1CCN(c2ncc(Br)cn2)C1 (stereo not given)  -2.721%
63. CCC1CN(CC(=O)NCCOC)CCO1 (stereo not given)  -3.161%
64. COCCNC(=O)C[C@@H]1COC[C@H]2CN(C(=O)c3cnccn3)C[C@@H]12  -3.747%
65. CCN(C)C[C@@H]1CN(S(=O)(=O)c2cccc(C#N)c2)C[C@@H]1CO  -4.035%
66. O=C(c1cscn1)N1CCn2cnc(COCC3CC3)c2C1  -4.402%
67. CN1CCC(C(=O)NCc2nncn2-c2ccccc2)CC1=O (stereo not given)  -4.452%
68. O=C(c1ccc(F)cc1F)N1C[C@H]2CC[C@@H]1CN(Cc1ccccc1)C2  -4.594%
69. CC(C)N1CC2(CCCN(c3ncc(Cl)cc3F)C2)CCC1=O (stereo not given)  -5.351%
70. O=C(C[C@H]1[C@H]2CN(C(=O)Cc3ccccn3)C[C@@H]12)Nc1cccnc1  -5.449%
71. Cn1cnc2c1C(COCc1ccccc1)N(Cc1ccncc1)CC2.O=C(O)C(F)(F)F.O=C(O)C(F)(F)F.O=C(O)C(F)(F)F (stereo not given)  -5.71%
72. COCCOc1ccnc(-c2noc([C@@H]3CCCN3C)n2)c1  -6.49%
73. Cc1noc(C)c1CCC(=O)N(C)C(C)c1cccs1 (stereo not given)  -6.492%
74. CCc1cc(N(C)Cc2c(C)nn(C)c2C)n2nccc2n1  -6.903%
75. Cc1nn(C)c2nc(-c3ccccn3)nc(NCCC3CCCN3C)c12 (stereo not given)  -7.173%
76. CCn1nc2c(cc1=O)CN(Cc1nc(CCOC)no1)CC2  -7.437%
77. CN(CCO)C[C@@H]1CN(C(=O)c2c(F)cccc2Cl)C[C@@H]1CO  -7.74%
78. COc1cc(F)c(C(=O)N2C[C@@H](CN(C)CCO)[C@@H](CO)C2)c(F)c1  -8.552%
79. O=C(CC1CCCC1)N1CCCC(c2n[nH]c3nccnc23)C1 (stereo not given)  -9.091%
80. COCCN(C)C[C@@H]1CN(C(=O)c2cccc(C(F)(F)F)c2)C[C@@H]1CO  -9.662%
81. CCOCC1c2c(ncn2C(C)C)CCN1C(=O)CC (stereo not given)  -9.692%
82. Cc1cccc(S(=O)(=O)N2CSCC2C(=O)NC(C)(C)C)c1 (stereo not given)  -10.25%
83. COc1ccc(-c2noc([C@@H]3C[C@@H](O)CN3C3CCN(C)CC3)n2)cc1  -10.46%
84. O=C(C[C@@H]1COC[C@H]2CN(CC3CC3)C[C@@H]12)N1CCCCO1.O=C(O)C(F)(F)F  -10.75%
85. Cc1nn(C)c(C)c1CCC(=O)Nc1cn(C)c(=O)n(C)c1=O  -11.84%
86. COCCOc1ccnc(-c2noc([C@@H]3CCCN3CC3CC3)n2)c1  -13.12%
87. CC(C)OCCn1nnnc1Cc1ccc(Br)cc1  -13.25%
88. NC(=O)Cn1ccc(NC(=O)C2(c3ccc(F)cc3)CC2)n1  -13.95%
89. O=C(C[C@@H]1COC[C@H]2CN(CC3CCOCC3)C[C@@H]12)N1CCCCO1.O=C(O)C(F)(F)F  -14.45%
90. CN1CCC(N[C@@H]2CO[C@H](CNC(=O)Nc3ccccc3)[C@H]2O)CC1  -15.1%
91. COc1cccc(Cn2ncc(N(C)CCc3ccccc3)cc2=O)c1  -17.12%
92. CN(C(=O)CN1CCc2nn(C)c(=O)cc2C1)c1nccs1  -17.97%
93. CN(CC(=O)NC(C)(C#N)C1CC1)Cc1nnc(C2CC2)n1C (stereo not given)  -18.04%
94. Cc1[nH]nc(CCC(=O)N2C[C@H]3CC[C@@H]2CN(C(=O)N(C)C)C3)c1C  -18.31%
95. CN(C)CC(=O)N1C[C@@H](Oc2ccccn2)[C@H]2OCCC[C@H]21  -36.21%
